# Measurements from PubChem BioAssay (EPA / NIEHS).
# Activity calls are given as the source filed them. Rule for the calls: active = hit-call score of the fitted dose curve at least 0.9, where 1 is the maximum; inactive = score below 0.9.
# What was measured:
# Details in all cases: mRNA level, 48 h; actives raise or lower the signal
# [1] = read-out: Fatty acid synthase (Homo sapiens) (UniProt P49327); experiment: LTEA_HepaRG_FASN: Life Technologies and Expression Analysis (LTEA) Assay for Fatty Acid Synthase (FASN) using HepaRG (AID 2283448)
# Summary of the method: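 Cells were plated, cultured 48 h, switched to serum-free induction medium, then dosed in duplicate (max 100 uM, half-log dilutions, 0.5% DMSO) for 48 h. RNA was then isolated and FASN quantified by qRT-PCR.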
# [2] = read-out: Cyclin D2 (CCND2), CCND2 (gene 894); experiment: LTEA_HepaRG_CCND2: Life Technologies and Expression Analysis (LTEA) Assay for Cyclin D2 (CCND2) using HepaRG (AID 2283449)
# Summary of the method: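 CCND2 transcript levels, quantified by qRT-PCR and normalised to three housekeeping genes, were fitted bidirectionally against 0.5% DMSO. HepaRG cultures were dosed 48 h in duplicate with an 8-point half-log series up to 100 uM.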
# [3] = read-out: Cyclin Dependent Kinase Inhibitor 1A (CDKN1A), CDKN1A (gene 1026); experiment: LTEA_HepaRG_CDKN1A: Life Technologies and Expression Analysis (LTEA) Assay for Cyclin Dependent Kinase Inhibitor 1A (CDKN1A) using HepaRG (AID 2283450)
# Summary of the method: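 Differentiated human HepaRG cells, pre-cultured 48 h, were exposed in duplicate for 48 h in serum-free induction medium to eight half-log concentrations up to 100 uM (0.5% DMSO). CDKN1A mRNA was measured by qRT-PCR, normalized to ACTB/GAPDH/POLR2A, bidirectionally fitted versus DMSO.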
# [4] = read-out: Cyclin D1 (CCND1), CCND1 (gene 595); experiment: LTEA_HepaRG_CCND1: Life Technologies and Expression Analysis (LTEA) Assay for Cyclin D1 (CCND1) using HepaRG (AID 2283451)
# Summary of the method: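 Differentiated human HepaRG cells in serum-free induction medium were exposed 48 h to eight half-log concentrations up to 100 uM in 0.5% DMSO; mRNA quantified by TaqMan qRT-PCR, normalized to ACTB, GAPDH, POLR2A, fitted bidirectionally versus DMSO.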
# [5] = read-out: catalase (CAT), CAT (gene 847); experiment: LTEA_HepaRG_CAT: Life Technologies and Expression Analysis (LTEA) Assay for catalase (CAT) using HepaRG (AID 2283452);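 for AC50: TaqMan qRT-PCR signal normalized to ACTB GAPDH and POLR2A housekeeping genes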
# Summary of the method: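 Expression of CAT was quantified by TaqMan qRT-PCR with ACTB/GAPDH/POLR2A normalization after 48 h chemical exposure of HepaRG. Eight-point half-log series, top 100 uM, in 0.5% DMSO; gain or loss fitted against vehicle.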
# [6] = read-out: flavin-containing dimethylaniline monooxygenases 3 (FMO3), FMO3 (gene 2328); experiment: LTEA_HepaRG_FMO3: Life Technologies and Expression Analysis (LTEA) Assay for flavin-containing dimethylaniline monooxygenases 3 (FMO3) using HepaRG (AID 2283453)
# Summary of the method: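 FMO3 transcript quantified by TaqMan qRT-PCR against three housekeeping genes after 48 h chemical exposure of HepaRG cells. Eight-point half-log series, top 100 uM, 0.5% DMSO vehicle; phenobarbital 1mM induction control; up- or down-regulation fitted.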
# [7] = read-out: Cytochrome P450 (CYP1A1), CYP1A1 (gene 1543); experiment: LTEA_HepaRG_CYP1A1: Life Technologies and Expression Analysis (LTEA) Assay for Cytochrome P450 (CYP1A1) using HepaRG (AID 2283454)
# Summary of the method: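 Differentiated HepaRG cells in serum-free induction medium were exposed in duplicate for 48 h to eight half-log concentrations up to 100 uM in 0.5% DMSO. CYP1A1 mRNA was quantified by TaqMan qRT-PCR, normalized to ACTB, GAPDH and POLR2A.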
# [8] = read-out: CFLAR gene, CFLAR (gene 8837); experiment: LTEA_HepaRG_CFLAR: Life Technologies and Expression Analysis (LTEA) Assay for CFLAR gene using HepaRG (AID 2283455)
# Summary of the method: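 Transcript level by qRT-PCR (normalized to ACTB, GAPDH and POLR2A) after 48 h chemical exposure of HepaRG cells, top concentration 100 uM with half-log steps, 0.5% DMSO vehicle, duplicates; fitted bidirectionally against DMSO baseline.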
# [9] = read-out: Forkhead box O1 (FOXO1), FOXO1 (gene 2308); experiment: LTEA_HepaRG_FOXO1: Life Technologies and Expression Analysis (LTEA) Assay for Forkhead box O1 (FOXO1) using HepaRG (AID 2283456)
# Summary of the method: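 FOXO1 transcript quantified by qRT-PCR after 48 h chemical exposure (top 100 uM, half-log steps, 0.5% DMSO) of HepaRG cells, housekeeping-normalized (ACTB/GAPDH/POLR2A). Changes fitted in both directions relative to vehicle.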
# [10] = read-out: growth arrest and DNA damage 45 (GADD45A), GADD45A (gene 1647); experiment: LTEA_HepaRG_GADD45A: Life Technologies and Expression Analysis (LTEA) Assay for growth arrest and DNA damage 45 (GADD45A) using HepaRG (AID 2283458)
# Summary of the method: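 Transcript induction or loss, quantified by TaqMan qRT-PCR against three housekeeping genes, is the read-out. HepaRG cells received chemicals for 48 h across eight half-log concentrations from 100 uM in 0.5% DMSO; gain and loss fitted relative to DMSO.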
# [11] = read-out: ABC Transporter (ABCB1), ABCB1 (gene 5243); experiment: LTEA_HepaRG_ABCB1: Life Technologies and Expression Analysis (LTEA) Assay for ABC Transporter (ABCB1) using HepaRG (AID 2283460)
# Summary of the method: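 ABCB1 transcript level measured by TaqMan qRT-PCR against three housekeeping genes after 48 h chemical exposure of differentiated HepaRG cells. Top concentration 100 uM, half-log steps, eight points, 0.5% DMSO vehicle; bidirectional fit relative to DMSO.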
# [12] = read-out: growth arrest and DNA damage 45 (GADD45B), GADD45B (gene 4616); experiment: LTEA_HepaRG_GADD45B: Life Technologies and Expression Analysis (LTEA) Assay for growth arrest and DNA damage 45 (GADD45B) using HepaRG (AID 2283461)
# Summary of the method: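 Differentiated HepaRG cells, plated 48 h then switched to serum-free induction medium, were exposed 48 h in duplicate to eight half-log concentrations from 100 uM in 0.5% DMSO; mRNA quantified by qRT-PCR, normalized to ACTB/GAPDH/POLR2A, bidirectional fit versus DMSO.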
# [13] = read-out: ABC Transporter (ABCB11), ABCB11 (gene 8647); experiment: LTEA_HepaRG_ABCB11: Life Technologies and Expression Analysis (LTEA) Assay for ABC Transporter (ABCB11) using HepaRG (AID 2283463)
# Summary of the method: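 ABCB11 transcript levels quantified by TaqMan qRT-PCR against three housekeeping genes after 48 h chemical exposure of HepaRG cultures. Concentrations up to 100 uM in half-log steps, 0.5% DMSO vehicle; both induction and suppression scored.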
# [14] = read-out: ABC Transporter (ABCC2), ABCC2 (gene 1244); experiment: LTEA_HepaRG_ABCC2: Life Technologies and Expression Analysis (LTEA) Assay for ABC Transporter (ABCC2) using HepaRG (AID 2283464)
# Summary of the method: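 HepaRG cells were plated 48 h, switched to serum-free induction medium, then exposed in duplicate for 48 h to 8 concentrations (top 100 uM, half-log steps, 0.5% DMSO). ABCC2 mRNA was measured by qRT-PCR normalized to ACTB/GAPDH/POLR2A; bidirectional fitting versus DMSO.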
# [15] = read-out: Broad substrate specificity ATP-binding cassette transporter ABCG2 (Homo sapiens) (UniProt Q9UNQ0); experiment: LTEA_HepaRG_ABCG2: Life Technologies and Expression Analysis (LTEA) Assay for ABC Transporter (ABCG2) using HepaRG (AID 2283465)
# Summary of the method: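 ABCG2 transcript was quantified by TaqMan qRT-PCR against three housekeeping genes in HepaRG cells. Cells were treated in duplicate for 48 h across an 8-point half-log series up to 100 uM, with 0.5% DMSO vehicle. Gain or loss versus DMSO was fit.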
# [16] = read-out: ATP-citrate lyase (ACLY), ACLY (gene 47); experiment: LTEA_HepaRG_ACLY: Life Technologies and Expression Analysis (LTEA) Assay for ATP-citrate lyase (ACLY) using HepaRG (AID 2283466)
# Summary of the method: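 ACLY mRNA quantified by qRT-PCR on Fluidigm arrays against three housekeeping genes, after 48 h chemical treatment of HepaRG cells (top concentration 100 uM, half-log steps, 0.5% DMSO vehicle). Up- or down-regulation fitted relative to DMSO.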
# [17] = read-out: Peroxisomal acyl-coenzyme A oxidase 1 (ACOX1) gene, ACOX1 (gene 51); experiment: LTEA_HepaRG_ACOX1: Life Technologies and Expression Analysis (LTEA) Assay for Peroxisomal acyl-coenzyme A oxidase 1 (ACOX1) gene using HepaRG (AID 2283467)
# Summary of the method: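 ACOX1 transcript levels were quantified by TaqMan qRT-PCR against three housekeeping genes after 48 h chemical exposure of differentiated human HepaRG cells. Exposure used eight half-log steps topping at 100 uM, 0.5% DMSO vehicle, in duplicate. Bidirectional curve fits were made relative to DMSO.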
# [18] = read-out: Forkhead box O3 (FOXO3), FOXO3 (gene 2309); experiment: LTEA_HepaRG_FOXO3: Life Technologies and Expression Analysis (LTEA) Assay for Forkhead box O3 (FOXO3) using HepaRG (AID 2283459)
# Summary of the method: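 FOXO3 transcript measured by qRT-PCR (normalized to ACTB, GAPDH, POLR2A) after 48 h exposure of HepaRG cells in serum-free induction medium. Duplicates, eight half-log concentrations up to 100 uM, 0.5% DMSO; gain or loss fitted against DMSO.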
# [19] = read-out: ABC Transporter (ABCC3), ABCC3 (gene 8714); experiment: LTEA_HepaRG_ABCC3: Life Technologies and Expression Analysis (LTEA) Assay for ABC Transporter (ABCC3) using HepaRG (AID 2283462)
# Summary of the method: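 HepaRG cells in serum-free induction medium were exposed for 48 h in duplicate to 8-point half-log concentrations topping at 100 uM in 0.5% DMSO. ABCC3 mRNA was measured by qRT-PCR normalized to ACTB, GAPDH and POLR2A, with bidirectional fitting versus DMSO.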
# Sequence of Fatty acid synthase (Homo sapiens) (P49327 whole entry, looked up): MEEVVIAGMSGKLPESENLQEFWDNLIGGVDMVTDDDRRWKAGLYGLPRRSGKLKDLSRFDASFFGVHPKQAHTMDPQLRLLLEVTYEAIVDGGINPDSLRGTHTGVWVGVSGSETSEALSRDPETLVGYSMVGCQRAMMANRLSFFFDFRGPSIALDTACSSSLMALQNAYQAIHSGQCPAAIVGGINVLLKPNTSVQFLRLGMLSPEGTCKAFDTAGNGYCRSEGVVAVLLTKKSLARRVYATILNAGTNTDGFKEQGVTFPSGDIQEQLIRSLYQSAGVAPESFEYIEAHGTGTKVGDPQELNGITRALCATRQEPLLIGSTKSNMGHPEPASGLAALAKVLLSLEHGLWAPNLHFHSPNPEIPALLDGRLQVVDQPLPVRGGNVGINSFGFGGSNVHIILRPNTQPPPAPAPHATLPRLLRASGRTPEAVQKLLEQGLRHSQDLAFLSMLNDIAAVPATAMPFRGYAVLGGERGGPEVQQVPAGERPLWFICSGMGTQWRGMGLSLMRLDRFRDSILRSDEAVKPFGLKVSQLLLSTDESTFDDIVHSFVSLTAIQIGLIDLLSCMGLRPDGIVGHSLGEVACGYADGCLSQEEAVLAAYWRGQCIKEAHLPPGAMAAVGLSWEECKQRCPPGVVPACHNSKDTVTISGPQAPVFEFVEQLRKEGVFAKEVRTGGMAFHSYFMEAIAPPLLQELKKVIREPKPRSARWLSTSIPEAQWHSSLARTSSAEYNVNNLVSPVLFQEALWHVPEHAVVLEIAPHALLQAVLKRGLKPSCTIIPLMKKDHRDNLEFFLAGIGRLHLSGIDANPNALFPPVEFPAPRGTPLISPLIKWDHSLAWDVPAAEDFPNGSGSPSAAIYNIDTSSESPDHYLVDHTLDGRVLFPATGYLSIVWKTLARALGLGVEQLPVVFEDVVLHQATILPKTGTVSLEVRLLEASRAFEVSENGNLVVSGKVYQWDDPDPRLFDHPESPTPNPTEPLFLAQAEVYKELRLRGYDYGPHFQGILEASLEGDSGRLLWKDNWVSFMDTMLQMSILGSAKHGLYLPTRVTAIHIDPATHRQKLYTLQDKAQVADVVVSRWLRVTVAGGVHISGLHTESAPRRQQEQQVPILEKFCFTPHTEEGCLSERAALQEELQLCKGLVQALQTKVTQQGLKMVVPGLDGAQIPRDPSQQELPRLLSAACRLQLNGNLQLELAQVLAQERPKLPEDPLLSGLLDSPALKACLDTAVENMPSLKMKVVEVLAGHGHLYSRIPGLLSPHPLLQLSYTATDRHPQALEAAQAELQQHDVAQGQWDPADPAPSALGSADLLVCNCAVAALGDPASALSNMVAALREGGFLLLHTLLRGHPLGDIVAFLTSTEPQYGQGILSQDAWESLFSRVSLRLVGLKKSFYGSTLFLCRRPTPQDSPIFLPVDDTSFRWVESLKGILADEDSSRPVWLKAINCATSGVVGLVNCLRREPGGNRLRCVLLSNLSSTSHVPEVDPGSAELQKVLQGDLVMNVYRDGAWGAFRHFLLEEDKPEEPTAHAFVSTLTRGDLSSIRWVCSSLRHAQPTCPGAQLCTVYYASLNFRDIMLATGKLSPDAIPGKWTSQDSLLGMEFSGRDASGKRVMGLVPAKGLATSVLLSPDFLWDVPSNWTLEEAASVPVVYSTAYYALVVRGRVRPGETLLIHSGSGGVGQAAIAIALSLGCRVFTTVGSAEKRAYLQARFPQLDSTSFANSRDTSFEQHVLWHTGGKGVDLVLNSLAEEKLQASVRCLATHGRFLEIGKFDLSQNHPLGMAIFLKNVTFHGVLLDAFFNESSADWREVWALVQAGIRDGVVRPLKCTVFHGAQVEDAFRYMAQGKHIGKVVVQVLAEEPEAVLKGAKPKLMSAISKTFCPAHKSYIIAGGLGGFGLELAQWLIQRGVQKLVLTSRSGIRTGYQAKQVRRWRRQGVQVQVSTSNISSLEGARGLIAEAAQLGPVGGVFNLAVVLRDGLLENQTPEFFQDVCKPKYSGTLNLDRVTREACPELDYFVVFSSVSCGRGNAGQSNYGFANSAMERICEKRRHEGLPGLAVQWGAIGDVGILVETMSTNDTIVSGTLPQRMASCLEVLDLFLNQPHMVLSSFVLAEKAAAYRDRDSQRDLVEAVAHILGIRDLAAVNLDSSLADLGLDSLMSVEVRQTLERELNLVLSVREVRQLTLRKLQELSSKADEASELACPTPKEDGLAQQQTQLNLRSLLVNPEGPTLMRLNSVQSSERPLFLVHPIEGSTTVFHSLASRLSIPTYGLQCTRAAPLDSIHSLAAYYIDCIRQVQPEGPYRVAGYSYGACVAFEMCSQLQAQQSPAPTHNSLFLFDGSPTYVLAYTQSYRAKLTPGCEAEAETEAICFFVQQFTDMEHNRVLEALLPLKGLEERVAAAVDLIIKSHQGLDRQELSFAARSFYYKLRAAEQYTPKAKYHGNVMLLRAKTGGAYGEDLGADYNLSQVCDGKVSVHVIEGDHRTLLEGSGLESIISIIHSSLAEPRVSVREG
# Sequence of Broad substrate specificity ATP-binding cassette transporter ABCG2 (Homo sapiens) (Q9UNQ0 whole entry, looked up): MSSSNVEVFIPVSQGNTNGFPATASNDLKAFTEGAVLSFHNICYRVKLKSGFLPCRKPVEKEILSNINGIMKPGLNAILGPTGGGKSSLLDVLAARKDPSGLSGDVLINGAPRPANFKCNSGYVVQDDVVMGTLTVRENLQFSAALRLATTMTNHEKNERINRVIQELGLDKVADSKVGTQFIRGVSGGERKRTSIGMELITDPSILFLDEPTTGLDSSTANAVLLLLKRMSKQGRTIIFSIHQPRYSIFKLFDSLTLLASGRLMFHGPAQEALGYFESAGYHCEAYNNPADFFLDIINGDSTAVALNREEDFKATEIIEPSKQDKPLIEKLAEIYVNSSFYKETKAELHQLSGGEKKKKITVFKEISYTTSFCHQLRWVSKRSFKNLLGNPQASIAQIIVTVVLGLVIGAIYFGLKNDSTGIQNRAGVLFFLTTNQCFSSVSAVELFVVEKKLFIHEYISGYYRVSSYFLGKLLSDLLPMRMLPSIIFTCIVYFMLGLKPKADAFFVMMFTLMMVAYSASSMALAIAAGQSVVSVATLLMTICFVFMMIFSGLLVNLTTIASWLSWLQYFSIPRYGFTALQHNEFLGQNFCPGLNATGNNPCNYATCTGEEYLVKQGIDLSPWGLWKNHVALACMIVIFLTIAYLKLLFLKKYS
structure (smiles),measurement,setting,value
Cc1ncc([C@@H](CCCCCCc2ccc3c(n2)NCCC3)CC(=O)O)cn1,outcome,[1],inactive
same,outcome,[2],inactive
same,outcome,[3],inactive
same,outcome,[4],inactive
same,outcome,[5],inactive
same,outcome,[6],inactive
same,AC50,[7],50 µM (active)
same,outcome,[8],inactive
same,outcome,[9],inactive
same,outcome,[10],inactive
same,outcome,[11],inactive
same,outcome,[12],inactive
same,outcome,[13],inactive
same,outcome,[14],inactive
same,outcome,[15],inactive
same,outcome,[16],inactive
same,outcome,[17],inactive
CCCCCCOC(=O)CC(CC(=O)OCCCCCC)(OC(=O)CCC)C(=O)OCCCCCC,outcome,[1],inactive
same,outcome,[2],inactive
same,outcome,[3],inactive
same,outcome,[4],inactive
same,outcome,[5],inactive
same,outcome,[6],inactive
same,outcome,[7],inactive
same,outcome,[8],inactive
same,outcome,[9],inactive
same,outcome,[10],inactive
same,outcome,[11],inactive
same,outcome,[12],inactive
same,outcome,[13],inactive
same,outcome,[14],inactive
same,outcome,[15],inactive
same,outcome,[16],inactive
same,outcome,[17],inactive
CC(C)c1nnc2ccc(-c3ocnc3-c3cc(F)ccc3F)cn12,AC50,[1],50 µM (active)
same,outcome,[3],inactive
same,outcome,[4],inactive
same,AC50,[5],50 µM (active)
same,AC50,[6],63.6 µM (active)
same,AC50,[7],29.9 µM (active)
same,outcome,[8],inactive
same,outcome,[9],inactive
same,outcome,[10],inactive
same,outcome,[18],inactive
same,outcome,[11],inactive
same,outcome,[12],inactive
same,AC50,[19],50 µM (active)
same,AC50,[13],81 µM (active)
same,outcome,[14],inactive
same,AC50,[15],0.384 µM (active)
same,outcome,[16],inactive
same,outcome,[17],inactive
CCCCCCCCCC,outcome,[1],inactive
same,outcome,[2],inactive
same,outcome,[3],inactive
same,outcome,[4],inactive
same,outcome,[5],inactive
same,outcome,[6],inactive
same,AC50,[7],50 µM (active)
same,outcome,[8],inactive
same,outcome,[9],inactive
same,outcome,[10],inactive
same,outcome,[11],inactive
same,outcome,[12],inactive
same,outcome,[19],inactive
same,outcome,[13],inactive
same,outcome,[14],inactive
same,outcome,[15],inactive
same,outcome,[16],inactive
same,outcome,[17],inactive
